Drawing on PMC7862700, “An all-to-all approach to the identification of sequence-specific readers for epigenetic DNA modifications on cytosine”, this text covers binding signal for 2 sequences.

Assay in all cases: DAPPL (digital affinity profiling via proximity ligation, sequencing); 10 mM Tris-HCl pH 7.5, 50 mM NaCl, 1 mM DTT, 4% glycerol, room temperature, 30 min; GST-TFs on glutathione beads, 16-mer random dsDNA library, 0.1% formaldehyde crosslink after washing; high values mean tight binding
In test [1] the target is SPI1 (Homo sapiens, UniProt P17947 1-270). Particulars: protein: recombinant; tags: N-terminal GST; dsDNA, one strand shown. Summed up:
(§1)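 A tag-only sample was pooled with DNA-barcoded human transcription factors that had been expressed in yeast as GST fusions and captured on glutathione beads. The pools were incubated for 30 min at room temperature with 200 nmole of a random double-stranded 16-mer DNA library in Tris/NaCl/DTT/glycerol buffer, then washed, crosslinked with 0.1% formaldehyde, proximity-ligated (BsaI/T4 ligase, 1 h, 37 °C), PCR-amplified and sequenced on an Illumina NextSeq500. Binding signal is each hexamer's read frequency for a factor divided by its frequency for the tag-only sample.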

In test [2] the target is HSF1 (Homo sapiens, UniProt Q00613 1-529). Particulars: protein: recombinant; tags: N-terminal GST; chain copies: 3; dsDNA, one strand shown. Summed up:
as §1

Test [3] concerns the target T1, SPIC (Homo sapiens, UniProt Q8N5J4 1-248).
T1 sequence: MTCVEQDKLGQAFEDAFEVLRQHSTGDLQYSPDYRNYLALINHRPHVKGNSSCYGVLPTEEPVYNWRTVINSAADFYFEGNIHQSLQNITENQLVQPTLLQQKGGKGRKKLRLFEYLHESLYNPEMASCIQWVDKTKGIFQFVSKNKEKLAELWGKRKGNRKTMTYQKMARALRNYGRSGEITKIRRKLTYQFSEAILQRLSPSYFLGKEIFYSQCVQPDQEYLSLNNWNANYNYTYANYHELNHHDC
As to conditions: protein: recombinant; tags: N-terminal GST; dsDNA, one strand shown. Summed up:
as §1

Test [4] deals with CRX (Homo sapiens, UniProt O43186 1-299). As to conditions: protein: recombinant; tags: N-terminal GST; dsDNA, one strand shown. Summed up:
as §1

Test [5] deals with T2, ERF (Homo sapiens, UniProt P50548 1-548).
T2 sequence: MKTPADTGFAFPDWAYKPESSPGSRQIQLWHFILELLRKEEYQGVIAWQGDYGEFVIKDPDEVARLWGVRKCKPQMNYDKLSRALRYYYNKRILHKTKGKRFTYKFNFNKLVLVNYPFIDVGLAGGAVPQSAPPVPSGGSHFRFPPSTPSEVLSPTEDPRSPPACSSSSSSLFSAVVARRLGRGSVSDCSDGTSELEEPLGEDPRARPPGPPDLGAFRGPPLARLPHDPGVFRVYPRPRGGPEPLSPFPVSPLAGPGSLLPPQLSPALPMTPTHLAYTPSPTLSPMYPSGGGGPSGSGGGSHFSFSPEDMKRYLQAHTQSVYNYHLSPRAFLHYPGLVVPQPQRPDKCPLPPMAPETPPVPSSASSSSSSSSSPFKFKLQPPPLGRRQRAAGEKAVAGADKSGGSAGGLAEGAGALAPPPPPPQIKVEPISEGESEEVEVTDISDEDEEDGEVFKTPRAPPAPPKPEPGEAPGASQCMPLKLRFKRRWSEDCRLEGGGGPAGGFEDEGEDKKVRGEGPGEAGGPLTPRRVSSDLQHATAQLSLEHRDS
Particulars: protein: recombinant; tags: N-terminal GST; dsDNA, one strand shown. Summed up: as §1

Test [6] concerns the target T3, ETV7 (Homo sapiens, UniProt Q9Y603 1-341).
T3 sequence: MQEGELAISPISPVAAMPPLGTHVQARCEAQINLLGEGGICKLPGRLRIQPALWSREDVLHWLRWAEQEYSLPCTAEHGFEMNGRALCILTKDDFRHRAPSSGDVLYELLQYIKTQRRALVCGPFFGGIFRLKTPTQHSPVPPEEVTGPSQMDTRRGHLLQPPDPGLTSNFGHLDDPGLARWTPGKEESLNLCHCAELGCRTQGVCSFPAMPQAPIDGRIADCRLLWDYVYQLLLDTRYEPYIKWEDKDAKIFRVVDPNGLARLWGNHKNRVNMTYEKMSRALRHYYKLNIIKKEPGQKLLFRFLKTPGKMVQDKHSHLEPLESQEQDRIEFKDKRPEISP
As to conditions: protein: recombinant; tags: N-terminal GST; dsDNA, one strand shown. Summed up: as §1

The target of test [7] is T4, GABPA (Homo sapiens, UniProt Q06546 1-454).
T4 sequence: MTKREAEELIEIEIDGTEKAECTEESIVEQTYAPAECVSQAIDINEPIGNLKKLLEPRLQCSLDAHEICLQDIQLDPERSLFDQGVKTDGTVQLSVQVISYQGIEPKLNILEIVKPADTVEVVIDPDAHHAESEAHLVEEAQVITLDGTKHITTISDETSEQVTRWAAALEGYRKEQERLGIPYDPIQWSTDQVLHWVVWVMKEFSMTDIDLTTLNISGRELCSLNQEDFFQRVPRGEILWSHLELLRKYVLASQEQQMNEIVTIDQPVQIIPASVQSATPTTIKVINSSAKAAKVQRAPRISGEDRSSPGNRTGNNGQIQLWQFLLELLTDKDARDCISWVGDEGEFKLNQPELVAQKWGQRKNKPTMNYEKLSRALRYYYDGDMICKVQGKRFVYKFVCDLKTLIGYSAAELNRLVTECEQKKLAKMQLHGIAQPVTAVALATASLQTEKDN
As to conditions: protein: recombinant; tags: N-terminal GST; dsDNA, one strand shown. Summed up: as §1

Test [8] concerns the target T5, ERG (Homo sapiens, UniProt P11308 1-479).
T5 sequence: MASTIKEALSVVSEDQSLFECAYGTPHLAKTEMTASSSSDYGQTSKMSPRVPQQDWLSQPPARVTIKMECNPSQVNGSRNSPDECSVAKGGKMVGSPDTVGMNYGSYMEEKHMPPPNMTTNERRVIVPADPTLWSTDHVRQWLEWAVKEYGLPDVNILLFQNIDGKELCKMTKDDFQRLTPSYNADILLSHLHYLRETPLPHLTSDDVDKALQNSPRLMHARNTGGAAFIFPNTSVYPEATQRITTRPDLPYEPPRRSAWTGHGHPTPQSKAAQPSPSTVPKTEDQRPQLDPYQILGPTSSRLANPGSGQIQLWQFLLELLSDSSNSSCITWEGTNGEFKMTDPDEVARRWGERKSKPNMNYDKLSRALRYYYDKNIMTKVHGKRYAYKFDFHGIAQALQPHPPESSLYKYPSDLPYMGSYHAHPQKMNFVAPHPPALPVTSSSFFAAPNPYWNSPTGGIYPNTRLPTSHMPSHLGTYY
As to conditions: protein: recombinant; tags: N-terminal GST; dsDNA, one strand shown. Summed up: as §1

Test [9] has as its target T6, FEV (Homo sapiens, UniProt Q99581 1-238).
T6 sequence: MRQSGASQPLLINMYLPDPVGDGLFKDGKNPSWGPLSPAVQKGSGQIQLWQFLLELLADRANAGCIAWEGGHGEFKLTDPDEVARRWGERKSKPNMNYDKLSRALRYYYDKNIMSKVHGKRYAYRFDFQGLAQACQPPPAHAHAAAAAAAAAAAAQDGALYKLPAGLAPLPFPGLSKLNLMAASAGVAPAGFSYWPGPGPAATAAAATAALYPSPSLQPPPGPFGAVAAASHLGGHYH
As to conditions: protein: recombinant; tags: N-terminal GST; dsDNA, one strand shown. Summed up:
as §1

In test [10] the target is ETV1 (Homo sapiens, UniProt P50549 1-477). Particulars: protein: recombinant; tags: N-terminal GST; dsDNA, one strand shown. Summed up: as §1
ETV1, sequence (P50549 whole entry): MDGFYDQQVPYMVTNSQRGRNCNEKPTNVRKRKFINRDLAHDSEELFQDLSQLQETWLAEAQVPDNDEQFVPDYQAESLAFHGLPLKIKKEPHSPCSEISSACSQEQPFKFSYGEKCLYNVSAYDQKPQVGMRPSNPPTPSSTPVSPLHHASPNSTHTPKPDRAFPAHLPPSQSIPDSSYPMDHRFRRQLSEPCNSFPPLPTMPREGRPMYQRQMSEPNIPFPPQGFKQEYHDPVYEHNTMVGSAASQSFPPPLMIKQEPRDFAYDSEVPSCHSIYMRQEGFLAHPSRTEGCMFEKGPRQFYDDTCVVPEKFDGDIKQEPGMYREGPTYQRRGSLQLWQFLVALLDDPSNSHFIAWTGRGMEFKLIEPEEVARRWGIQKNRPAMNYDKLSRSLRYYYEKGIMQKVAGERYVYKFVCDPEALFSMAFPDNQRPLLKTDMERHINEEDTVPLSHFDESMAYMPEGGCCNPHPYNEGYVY
The target in test [11] is T7, ETV3L (Homo sapiens, UniProt Q6ZN32 1-361).
T7 sequence: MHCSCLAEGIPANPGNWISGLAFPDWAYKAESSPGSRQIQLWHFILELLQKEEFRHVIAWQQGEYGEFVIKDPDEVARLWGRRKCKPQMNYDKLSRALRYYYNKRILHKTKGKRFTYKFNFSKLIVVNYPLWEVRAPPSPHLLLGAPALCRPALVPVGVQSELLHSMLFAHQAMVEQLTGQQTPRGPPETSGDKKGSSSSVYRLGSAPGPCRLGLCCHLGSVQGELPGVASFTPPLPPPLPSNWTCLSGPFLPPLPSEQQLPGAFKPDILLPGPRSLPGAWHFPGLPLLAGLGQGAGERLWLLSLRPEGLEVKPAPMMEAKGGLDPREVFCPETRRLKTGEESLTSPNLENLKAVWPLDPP
As to conditions: protein: recombinant; tags: N-terminal GST; dsDNA, one strand shown. Summed up:
as §1

The target in test [12] is T8, ETS2 (Homo sapiens, UniProt P15036 1-469).
T8 sequence: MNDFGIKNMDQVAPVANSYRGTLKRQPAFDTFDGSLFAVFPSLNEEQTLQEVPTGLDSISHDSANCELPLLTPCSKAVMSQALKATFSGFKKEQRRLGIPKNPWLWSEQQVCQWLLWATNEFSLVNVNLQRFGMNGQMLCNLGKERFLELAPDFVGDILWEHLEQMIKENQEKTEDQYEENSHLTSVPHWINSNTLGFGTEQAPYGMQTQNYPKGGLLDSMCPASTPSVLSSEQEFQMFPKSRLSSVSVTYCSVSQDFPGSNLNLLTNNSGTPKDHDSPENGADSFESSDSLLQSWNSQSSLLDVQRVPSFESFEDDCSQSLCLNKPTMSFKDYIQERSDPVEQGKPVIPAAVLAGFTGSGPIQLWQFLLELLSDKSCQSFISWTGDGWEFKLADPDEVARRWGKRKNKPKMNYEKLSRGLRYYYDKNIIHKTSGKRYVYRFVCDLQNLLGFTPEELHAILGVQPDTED
Particulars: protein: recombinant; tags: N-terminal GST; dsDNA, one strand shown. Summed up:
as §1

CRX, sequence (O43186 whole entry): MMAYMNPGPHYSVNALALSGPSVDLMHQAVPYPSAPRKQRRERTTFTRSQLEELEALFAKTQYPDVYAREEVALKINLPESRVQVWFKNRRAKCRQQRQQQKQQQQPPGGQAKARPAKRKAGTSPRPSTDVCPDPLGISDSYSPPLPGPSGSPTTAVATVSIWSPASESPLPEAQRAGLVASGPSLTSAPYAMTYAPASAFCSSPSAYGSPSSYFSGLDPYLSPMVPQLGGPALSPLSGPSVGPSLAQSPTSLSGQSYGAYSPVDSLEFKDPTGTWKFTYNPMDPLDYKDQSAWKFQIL
HSF1, sequence (Q00613 whole entry): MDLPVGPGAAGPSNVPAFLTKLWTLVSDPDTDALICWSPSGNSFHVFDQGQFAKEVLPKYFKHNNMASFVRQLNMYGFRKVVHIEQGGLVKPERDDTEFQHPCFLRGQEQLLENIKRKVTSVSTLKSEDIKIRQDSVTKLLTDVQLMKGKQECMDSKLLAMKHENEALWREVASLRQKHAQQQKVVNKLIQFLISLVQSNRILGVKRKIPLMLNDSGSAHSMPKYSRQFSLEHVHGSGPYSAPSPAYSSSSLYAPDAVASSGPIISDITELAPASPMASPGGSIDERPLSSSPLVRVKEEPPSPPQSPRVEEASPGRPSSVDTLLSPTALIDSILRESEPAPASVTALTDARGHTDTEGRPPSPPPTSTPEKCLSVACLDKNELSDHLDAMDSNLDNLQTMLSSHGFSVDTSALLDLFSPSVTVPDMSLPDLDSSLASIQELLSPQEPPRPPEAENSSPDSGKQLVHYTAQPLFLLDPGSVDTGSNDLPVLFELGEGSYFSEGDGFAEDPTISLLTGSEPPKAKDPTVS

Take TCGAAA: the binding signal was 1.02 fold enrichment (6-mer frequency, TF over GST control) in [1]; 2.08 fold enrichment (6-mer frequency, TF over GST control) in test [2]; 1.06 fold enrichment (6-mer frequency, TF over GST control) in test [3]; 1.16 fold enrichment (6-mer frequency, TF over GST control) in test [4]; 1.01 fold enrichment (6-mer frequency, TF over GST control) in test [5]; 1.05 fold enrichment (6-mer frequency, TF over GST control) in [6].

For TTAGGC, the binding signal was 1.02 fold enrichment (6-mer frequency, TF over GST control) in test [7]; 1.03 fold enrichment (6-mer frequency, TF over GST control) in test [8]; 1 fold enrichment (6-mer frequency, TF over GST control) in test [9]; 1.37 fold enrichment (6-mer frequency, TF over GST control) in test [2]; 1.08 fold enrichment (6-mer frequency, TF over GST control) in [3]; 2.06 fold enrichment (6-mer frequency, TF over GST control) in test [4]. Besides, the binding signal in test [10] was 1.03 fold enrichment (6-mer frequency, TF over GST control); in [5], 1.02 fold enrichment (6-mer frequency, TF over GST control); in test [11], 1.01 fold enrichment (6-mer frequency, TF over GST control); in test [12], 1.01 fold enrichment (6-mer frequency, TF over GST control); in [6], 1.16 fold enrichment (6-mer frequency, TF over GST control).
